Results published in the supplement of paper PMC6992640.
± gives the standard deviation of the averaged measurements.

Key:
Assay in all cases: cell viability (% of vehicle); higher = less cytotoxic
Conditions in all cases: 10 µM; 72 h
HCI01 = test system: HCI01 (cells of a triple-negative basal-like breast cancer xenograft)
HCI03 = test system: HCI03 (cells of an ER-positive luminal breast cancer xenograft)
HCI09 = test system: HCI09 (cells of a triple-negative luminal androgen receptor type breast cancer xenograft)
HCI11 = test system: HCI11 (cells of an ER-positive luminal breast cancer xenograft)
HCI13 = test system: HCI13 (cells of an ER-positive luminal breast cancer xenograft)
HCI16 = test system: HCI16 (cells of a triple-negative basal-like breast cancer xenograft)
UCD52 = test system: UCD52 (cells of a triple-negative basal-like breast cancer xenograft)
WHIM2 = test system: WHIM2 (cells of a triple-negative basal-like breast cancer xenograft)
WHIM30 = test system: WHIM30 (cells of a triple-negative basal-like breast cancer xenograft)
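Further: PDX cells carrying CMV promoter-driven luciferase, viability read as total photon flux per second by IVIS imaging following D-luciferin, vehicle control 0.1% DMSO.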

Row | SMILES | cell viability (HCI01) | cell viability (HCI03) | cell viability (HCI09) | cell viability (HCI11) | cell viability (HCI13) | cell viability (HCI16) | cell viability (UCD52) | cell viability (WHIM2) | cell viability (WHIM30)
1 | CC1(C(=O)[O-])CCC2(C)CCC3(C)C(=CC(=O)C4C5(C)CCC(OC(=O)CCC(=O)[O-])C(C)(C)C5CCC43C)C2C1.[Na+].[Na+] (stereo not drawn) [Carbenoxolone disodium] | 84.3 ± 8 | 122 | 89.2 ± 4.5 | 103 | 129 ± 87 | 108 | 82.3 ± 1.7 | 108 ± 11 | 97.9 ± 2.5
2 | COc1ccccc1Oc1c(NS(=O)(=O)c2ccc(C(C)(C)C)cc2)nc(-c2ncccn2)nc1OCCO [Bosentan] | 110 ± 16 | 95.1 | 71.1 ± 21 | 86.4 | 83.7 ± 5.7 | 104 | 111 ± 2.8 | 114 ± 36 | 114 ± 3.2
3 | OCC(CO)NC1CC(O)(CO)C(O)C(O)C1O (stereo not drawn) [Voglibose] | 106 ± 13 | 109 | 93 ± 17 | 89.1 | 58.7 ± 0.94 | 129 | 80.3 ± 5.1 | 117 ± 27 | 110 ± 8.8
4 | COCCCOc1cc(CC(CC(N)C(O)CC(C(=O)NCC(C)(C)C(N)=O)C(C)C)C(C)C)ccc1OC.COCCCOc1cc(CC(CC(N)C(O)CC(C(=O)NCC(C)(C)C(N)=O)C(C)C)C(C)C)ccc1OC.O=C(O)C=CC(=O)O (stereo not drawn) [Aliskiren Hemifumarate] | 117 ± 11 | 157 | 107 ± 8.5 | 97.2 | 107 ± 2.1 | 148 | 108 ± 13 | 123 ± 14 | 140 ± 14
5 | C1CNCCN1.C[C@@]12CC[C@H]3c4ccc(OS(=O)(=O)O)cc4CC[C@H]3[C@H]1CCC2=O [Estropipate] | 89.8 ± 7.5 | 173 | 81.6 ± 11 | 95.3 | 159 ± 20 | 104 | 104.03 ± 0.037 | 91.3 ± 27 | 98.27 ± 0.36
6 | CS(=O)(=O)c1ccc(C(O)C(CF)NC(=O)C(Cl)Cl)cc1 (stereo not drawn) [Florfenicol] | 118 ± 25 | 118 | 89.5 ± 2.1 | 101 | 114 ± 8.4 | 116 | 102 ± 2.6 | 87.4 ± 18 | 99.1 ± 6.9
7 | CC(=O)OC1(C(C)=O)CCC2C3CCC4=CC(=O)CCC4=C3C(c3ccc(N(C)C)cc3)CC21C (stereo not drawn) [Ulipristal acetate] | 97.9 ± 26 | 116 | 82.5 ± 9 | 78.9 | 92.8 ± 17 | 117 | 93.4 ± 5.8 | 105 ± 2.1 | 111 ± 18
8 | CN1C2=CC(=O)C(=NNC(N)=O)C=C2CC1S(=O)(=O)[O-].[Na+] (stereo not drawn) [Carbazochrome sodium sulfonate (AC-17)] | 99.8 ± 0.3 | 129 | 105.4 ± 0.44 | 94.6 | 81 ± 18 | 124 | 99 ± 19 | 99.4 ± 21 | 134 ± 9.7
9 | Cc1cc(Nc2cc(N3CCN(C)CC3)nc(Sc3ccc(NC(=O)C4CC4)cc3)n2)n[nH]1 [VX-680 (MK-0457,Tozasertib)] | 122 ± 11 | 84.3 | 70 ± 21 | 133 | 81.5 ± 1.7 | 111 | 66.5 ± 10 | 67.6 ± 2.1 | 142 ± 14
10 | Clc1ccc2c(c1)C(N1CCNCC1)=Nc1ccccc1O2 [Amoxapine] | 96.5 ± 15 | 104 | 87.5 ± 8.7 | 85 | 88 ± 2.5 | 94.9 | 100 ± 40 | 91.7 ± 7.3 | 197 ± 18
11 | CC1OC(OC2C(CO)OC(OC3C(CO)OC(O)C(O)C3O)C(O)C2O)C(O)C(O)C1NC1C=C(CO)C(O)C(O)C1O (stereo not drawn) [Acarbose] | 112 ± 9.7 | 109 | 99 ± 8.6 | 88.2 | 117 ± 12 | 78.5 | 93.3 ± 9.7 | 86 ± 17 | 104 ± 29
12 | CN1CCc2nc(C(=O)NC3CC(C(=O)N(C)C)CCC3NC(=O)C(=O)Nc3ccc(Cl)cn3)sc2C1.Cc1ccc(S(=O)(=O)O)cc1.O (stereo not drawn) [Edoxaban tosylate monohydrate] | 102 ± 2.5 | 92.1 | 87.2 ± 11 | 91.2 | 109 ± 8.7 | 81.1 | 88.8 ± 16 | 96.4 ± 8.8 | 120 ± 4.4
13 | CCCCCCCCCCCCCCCCO [1-Hexadecanol] | 108 ± 3.9 | 95.9 | 97.8 ± 12 | 95.2 | 107 ± 84 | 109 | 67.1 ± 5.9 | 94.2 ± 11 | 84.7 ± 8.4
14 | O=C1CCc2ccc(OCCCCN3CCN(c4cccc(Cl)c4Cl)CC3)cc2N1 [Aripiprazole] | 105 ± 16 | 127 | 73.6 ± 6.5 | 82 | 73.33 ± 0.076 | 127 | 73.9 ± 8.9 | 104 ± 6.5 | 122 ± 3.3
15 | Cc1cn(C2C=CC(CO)O2)c(=O)[nH]c1=O (stereo not drawn) [Stavudine (d4T)] | 112 ± 12 | 115 | 110 ± 14 | 91 | 82.13 ± 0.67 | 117 | 104 ± 11 | 95.9 ± 9.4 | 127 ± 5
16 | COc1cc2c(cc1OC)CN(CCc1ccc(NC(=O)c3cccc4c(=O)c5cccc(OC)c5[nH]c34)cc1)CC2 [Elacridar] | 111.7 ± 0.54 | 71.7 | 71.7 ± 33 | 101 | 113 ± 35 | 97.7 | 63.7 ± 5.6 | 48.2 ± 22 | 89.9 ± 0.9
17 | OC[C@@H](O)[C@@H](O)[C@H](O)[C@@H](O)CO [D-Sorbitol] | 96 ± 11 | 118 | 107 ± 21 | 91.5 | 109 ± 4.5 | 120 | 96.3 ± 8 | 103 ± 2.6 | 120 ± 21
18 | CC1CC(OC(=O)C(O)c2ccccc2)CC(C)(C)C1 (stereo not drawn) [Cyclandelate] | 110 ± 9.8 | 122 | 87.6 ± 4.9 | 89.1 | 73.5 ± 14 | 113 | 80.8 ± 14 | 93.3 ± 10 | 95.91 ± 0.5
19 | Cc1ccccc1C(=O)Nc1ccc(C(=O)N2CCCC(O)c3cc(Cl)ccc32)c(C)c1 (stereo not drawn) [Tolvaptan] | 97.7 ± 38 | 138 | 80.4 ± 7.1 | 85.9 | 101 ± 5 | 159 | 89 ± 4.9 | 92.5 ± 19 | 157 ± 8.1

Row | SMILES | cell viability (HCI01) | cell viability (HCI03) | cell viability (HCI09) | cell viability (HCI11) | cell viability (HCI13) | cell viability (HCI16) | cell viability (UCD52) | cell viability (WHIM2) | cell viability (WHIM30)
20 | CN1CCC(=C2c3ccccc3CC(=O)c3sccc32)CC1.O=C(O)C=CC(=O)O [Ketotifen Fumarate] | 120 ± 23 | 125 | 135 ± 31 | 102 | 135 ± 13 | 173 | 95.4 ± 4.4 | 84.4 ± 3.9 | 154 ± 5.5
21 | CN1C2CCCC1CC(NC(=O)c1nn(C)c3ccccc13)C2.Cl (stereo not drawn) [Granisetron HCl] | 116 ± 6.1 | 111 | 90.4 ± 1.8 | 97.6 | 96.2 ± 16 | 89.6 | 113 ± 3.7 | 88.1 ± 22 | 115 ± 16
22 | CCOc1ccc2ccccc2c1C(=O)NC1C(=O)N2C1SC(C)(C)C2C(=O)[O-].O.[Na+] (stereo not drawn) [Nafcillin Sodium] | 107 ± 8.4 | 139 | 109 ± 6 | 110 | 117 ± 9.9 | 105 | 96.1 ± 8.5 | 101 ± 3.8 | 140 ± 11
23 | Cl.O=C1CN2Cc3c(ccc(Cl)c3Cl)NC2=N1 [Anagrelide HCl] | 121 ± 3.8 | 140 | 103 ± 9.3 | 120 | 128 ± 11 | 103 | 84.4 ± 4.6 | 116 ± 3.4 | 98.1 ± 2.5
24 | C=CC(=O)Nc1cccc(Nc2nc(Nc3ccc(N4CCN(C(C)=O)CC4)cc3OC)ncc2C(F)(F)F)c1 | 103 ± 4.6 | 99.9 | 63.8 ± 0.93 | 94 | 88.2 ± 3.4 | 73.3 | 64.7 ± 17 | 66.7 ± 2.6 | 99.6 ± 16
25 | COc1ccc(C(=O)c2ccccc2)c(O)c1 [Oxybenzone] | 120 ± 26 | 141 | 111 ± 15 | 109 | 103 ± 8.8 | 128 | 117 ± 11 | 125 ± 6.8 | 137 ± 22
26 | Cl.O=C1OC(CN2CCOCC2)CN1N=Cc1ccc([N+](=O)[O-])o1 (stereo not drawn) [Furaltadone HCl] | 75.8 ± 23 | 153 | 46.7 ± 22 | 63.7 | 94.2 ± 14 | 97 | 135 ± 13 | 42.7 ± 10 | 96 ± 4.8
27 | C[N+](C)(CCOc1ccccc1)Cc1ccccc1.O=C(O)c1cc2ccccc2cc1[O-] [Bephenium Hydroxynaphthoate] | 121 ± 9.4 | 127 | 128 ± 23 | 125 | 103 ± 21 | 104 | 89.6 ± 12 | 112 ± 22 | 151 ± 20
28 | NC(=O)N1c2ccccc2C=Cc2ccccc21 [Carbamazepine] | 107 ± 2.9 | 103 | 94.3 ± 32 | 106 | 91.8 ± 1.1 | 99.6 | 85.8 ± 4.4 | 75.2 ± 22 | 98.8 ± 4.5
29 | CCC(Nc1ncnc2nc[nH]c12)c1nc2cccc(F)c2c(=O)n1-c1ccccc1 (stereo not drawn) [CAL-101 (Idelalisib, GS-1101)] | 91.6 ± 8.4 | 80.7 | 88.2 ± 19 | 76.8 | 51.9 ± 3.4 | 68.1 | 68.3 ± 3 | 62.8 ± 2.9 | 121.9 ± 0.48
30 | CC12CCC3c4ccc(O)cc4CC(CCCCCCCCCS(=O)CCCC(F)(F)C(F)(F)F)C3C1CCC2O (stereo not drawn) [Fulvestrant] | 137 ± 7.5 | 89.1 | 65.5 ± 7.2 | 85.6 | 53 ± 6.5 | 95.7 | 78.9 ± 3.8 | 77.5 ± 36 | 129 ± 12
31 | COc1cc2nc(N3CCN(C(=O)c4ccco4)CC3)nc(N)c2cc1OC.Cl [Prazosin HCl] | 152 ± 2.9 | 129 | 36.9 ± 1.6 | 131 | 108 ± 16 | 156 | 140 ± 7.2 | 52.5 ± 4.7 | 114 ± 1.7
32 | O=C(O)CCCN1CCC(OC(c2ccc(Cl)cc2)c2ccccn2)CC1.O=S(=O)(O)c1ccccc1 (stereo not drawn) [Bepotastine Besilate] | 155 ± 45 | 131 | 112 ± 1.6 | 96.6 | 121 ± 6.6 | 128 | 87.6 ± 21 | 87.7 ± 5.1 | 138 ± 10
33 | CS(=O)(=O)O.Cc1ccc(N(CC2=NCCN2)c2cccc(O)c2)cc1 [Phentolamine Mesylate] | 112 ± 14 | 116 | 118 ± 7.2 | 112 | 124 ± 11 | 101 | 99.5 ± 6.4 | 93.5 ± 12 | 137 ± 12
34 | Cc1ccc(-n2nc(C(C)(C)C)cc2NC(=O)Nc2ccc(OCCN3CCOCC3)c3ccccc23)cc1 [BIRB 796 (Doramapimod)] | 138 ± 41 | 89.6 | 93.5 ± 19 | 71.1 | 48.5 ± 3.4 | 87.4 | 62.1 ± 7 | 89.8 ± 8 | 103 ± 18
35 | Cc1ccc2c(Cl)cc(Cl)c(O)c2n1 [Chlorquinaldol] | 102 ± 27 | 109 | 31.6 ± 15 | 52.7 | 105 ± 17 | 105 | 69.6 ± 16 | 94.2 ± 31 | 94 ± 5.7
36 | CCC1OC(=O)C(C)C(OC2CC(C)(OC)C(O)C(C)O2)C(C)C(OC2OC(C)CC(N(C)C)C2O)C(C)(O)CC(C)C2NC(COCCOC)OC(C2C)C1(C)O (stereo not drawn) [Dirithromycin] | 143 ± 72 | 117 | 89.5 ± 16 | 94 | 76.3 ± 11 | 103 | 81.8 ± 15 | 90.6 ± 12 | 92.4 ± 3.8
37 | CC(C)(C)c1nc(-c2cccc(NS(=O)(=O)c3c(F)cccc3F)c2F)c(-c2ccnc(N)n2)s1 | 118 ± 12 | 125 | 98.9 ± 1.2 | 119 | 187 ± 54 | 73.6 | 122 ± 12 | 116 ± 4.4 | 91.4 ± 15
